Source: PubChem (National Center for Advancing Translational Sciences (NCATS))
Compounds with a hit are over-represented: about 7.4% of the library has one in this group of screens.
KinaseGlo FLuc: Kinase-Glo luciferase inhibition (counter-screen); Kinase-Glo luciferase, ATP luminescence, 8 min; Potency, µM (highest dose often 38.3 µM), for inactives: at the highest dose activity change, negative = inhibition, actives largely listed as inhibitors; 200,000 compounds, 0.28% hits; AID 1379; also: % is scaled to controls: 0 for no effect and ±100 for the full control effect; nearly all actives have a fitted effect of over 60% in size
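Light output from Kinase-Glo luciferase with luciferin and 10 uM ATP in 50 mM imidazole pH 7.2, KCl, MgCl2, Tween 20, BSA; compound pin-delivered, 8-min ambient incubation, then luminescence read.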
FLuc counter: firefly luciferase modulation, counter-screen for miR-21 project; P08659; purified FLuc, Km substrates, luminescence inhibition; Potency, µM (highest dose often 57.5 µM), without a hit: at the top dose activity change, negative = inhibition, actives largely listed as inhibitors; 360,000 compounds, 6.9% hits;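 also: plate controls were vehicle for no effect and reference inhibitor for full effect; nearly all actives have a fitted effect of over 55% in size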
Target sequence (P08659 whole entry, looked up): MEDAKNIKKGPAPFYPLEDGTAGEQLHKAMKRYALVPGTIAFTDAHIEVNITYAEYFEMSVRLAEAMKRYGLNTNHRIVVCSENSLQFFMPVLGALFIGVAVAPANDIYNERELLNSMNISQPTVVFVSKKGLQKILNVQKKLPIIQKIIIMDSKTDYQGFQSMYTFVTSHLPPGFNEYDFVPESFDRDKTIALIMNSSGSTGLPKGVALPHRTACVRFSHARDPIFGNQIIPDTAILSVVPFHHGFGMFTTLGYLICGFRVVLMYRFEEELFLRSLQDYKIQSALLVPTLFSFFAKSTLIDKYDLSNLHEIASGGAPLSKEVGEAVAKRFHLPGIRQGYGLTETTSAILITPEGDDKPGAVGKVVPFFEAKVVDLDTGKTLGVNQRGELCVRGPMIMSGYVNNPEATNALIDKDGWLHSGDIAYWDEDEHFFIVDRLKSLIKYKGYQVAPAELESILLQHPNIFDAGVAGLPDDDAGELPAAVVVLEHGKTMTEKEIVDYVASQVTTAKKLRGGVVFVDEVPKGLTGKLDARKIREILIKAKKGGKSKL
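Biochemical qHTS of compounds, final roughly 60 µM downward over six points, against 10 nM purified firefly luciferase using Km concentrations of substrates (10 uM D-luciferin, 10 uM ATP) in Tris acetate pH 7.5 buffer; luminescence output.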
Rab9 prom act: activators of Rab9 promoter | 320,000 compounds, 2.8% hits | AID 485297 | Huh7 Rab9 promoter-luciferase reporter, luminescence, 24 h | Potency, µM (doses to about 9.22 µM), inactives show at the top dose activation, negative = inhibition, usual class: activators; also: % of control where 0% means no effect; nearly all actives have a fitted effect of over 60% in size
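Huh7 cells stably carrying a Rab9 promoter-luciferase reporter, 1500 cells per well in OP-MEM I with 10% FBS, treated with compound 24 hours at 37C. Luciferase activity read by luminescence after 10 minutes with Amplite reagent.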
ELG1 genotox: genotoxicity induction in ELG1-luciferase HEK293T cells | AID 504466 | HEK293T ELG1-luciferase reporter, luminescence, 16 h | Potency, µM (top dose mostly 46 µM), for inactives: at the top dose activity change, positive = activation, actives largely listed as activators | 330,000 compounds, 1.3% hits; also: % of control where 0% means no effect; nearly all actives have a fitted effect of over 60% in size
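HEK293T cells expressing luciferase-tagged ELG1 were exposed to compound or DMSO vehicle for 16 hr at 37 °C and 5% CO2. Luciferase activity was then measured with ONE-Glo after 30 min at room temperature.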
NPC1 prom act: NPC1 promoter activation; Huh7 NPC1 promoter luciferase reporter, 24 h; Potency, µM (top dose mostly 9.22 µM), without a hit: at the top dose activation, usual class: activators; 320,000 compounds, 2.4% hits; also: % of control where 0% means no effect; nearly all actives have a fitted effect of over 60% in size
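Luminescence read-out of NPC1 promoter-driven luciferase in stably transfected Huh7 cells; compounds delivered in DMSO and left 24 h at 37C, 5% CO2, qHTS titration format.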
SMN2 splice enh: enhancers of SMN2 splice variant expression; 210,000 compounds, 2.8% hits; Potency, µM (doses to about 46.1 µM), inactives show top-dose activity change, positive = activation, hits mostly activators; HEK293 SMN2-luciferase splicing reporter, luminescence, 30-36 h; also: % of control where 0% means no effect; nearly all actives have a fitted effect of over 55% in size
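qHTS luciferase splicing reporter: luminescence rises when SMN2 exon 7 is included in transfected HEK293 cells. Compound exposure lasted 30-36 h at 37C, with 4.5 mM final sodium butyrate as control, followed by a ONE-Glo read.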
Numbers without * were called inactive; u = inconclusive; x = not tested or not shown; [ ] = another dose, or the depositor's remark. Calls follow the shape of the dose curve; as a rule, active = well fitted curve in the direction sought with a large enough effect; inconclusive = small, poorly fitted or top-dose-only effect, or another doubt; inactive = no such curve, though single readings can be large; an effect the other way counts as inactive or inconclusive. Potency is read from the fitted curve at half-maximal effect.

SMILES	KinaseGlo FLuc	FLuc counter	Rab9 prom act	ELG1 genotox	NPC1 prom act	SMN2 splice enh
CC(=O)Nc1ccc(NC(=O)COC(=O)/C=C/c2ccc3c(c2)OCO3)cc1	x	-2%	1%	1%	-3%	x
CCOC(=O)c1sc(-c2ccccc2)cc1NC(=O)Nc1ccccc1	0%	u	-2%	-2%	-7%	-10%
CC(=O)Nc1ccc(/C=C/c2ccc3cccc([N+](=O)[O-])c3n2)cc1	x	u	-1%	-3%	17%	x
COc1ccc(/C=N/Nc2nc3ccccc3[nH]2)cc1OC	-6%	7.6µM*	u	11%	u	1%[1.84 µM]
Cc1ccc2nc(-c3ccccc3)cn2c1	8.9µM*	0.12µM*	u	u	0.11µM*	0.5µM*
Cc1ccc(S(=O)(=O)C(CNS(=O)(=O)c2ccc(F)c(C(F)(F)F)c2)c2ccco2)cc1 (stereo unspecified)	x	-4%	x	x	x	x
Cc1ccc(-c2nc(Nc3cccc(C)c3)sc2CC(=O)O)cc1	x	u	4%	u	12%	x
CCOC(=O)Cn1c(=O)c(-c2cc(Br)ccc2N)nc2ccccc21	x	4%	1%	0%	-7%	x
O=C(COc1ccccc1)n1nc(-c2ccc(Cl)cc2)nc1NCc1ccco1	2%	u	u	21µM*	29%	16µM*
c1ccc(CCCNc2nnnc3ccccc23)cc1	-3%[7.66 µM]	x	x	x	x	-16%[9.22 µM]
O=C(NCCn1ccc2ccccc21)c1ccc2c(c1)OCO2	-3%	6.7µM*	1.1µM*	2.3µM*	0.89µM*	8.9µM*
Cc1ccc(N2C(=O)CS(=O)(=O)CC2=O)cc1	3%	-3%	-8%	-1%	-1%	-3%
O=C(NC(=O)c1ccc(F)cc1F)Nc1ccc(Cl)cc1	x	-10%	2.2µM*	13%	u	x
COc1cccc(-c2noc(COc3ccccc3Cl)n2)c1	x	11µM*	x	x	x	u
COc1ccccc1C(=O)n1nc(-c2ccccc2)nc1NCc1ccco1	4%	2%	2%	13%	17%	13µM*
Oc1ccc(/C=N/N=C(c2ccccc2)c2ccccc2)c(O)c1O	5%	u	-3%	-4%	-9%	7%
CC(=O)Nc1ccc(N=Cc2c(O)c3ccccc3oc2=O)cc1	x	u	-4%	0%	-4%	x
Nc1ccc(N=Nc2ccccc2)c2ccccc12	x	17µM*	2%	0%	u	x
COc1cc(/C=C2/SC(=S)NC2=O)ccc1OS(=O)(=O)c1ccc(C)cc1	3%	-3%	1%	-6%	-4%	-31%
COc1ccc(C(=O)OCC(=O)Nc2ccc(Cl)cn2)cc1	-2%	-1%	5%	0%	-1%	x
Cc1ccc(S(=O)(=O)Nc2cc3c(cc2NCc2ccccc2)n(C)c(=O)n3C)cc1	x	u	x	x	x	14µM*
Oc1ccc(N2Cc3ccccc3C2)cc1	x	-6%	10%[1.84 µM]	3%	-1%	x
Cc1ccc(/C=[N+](\[O-])c2ccc(N(C)C)cc2)c2nsnc12	-14%	1.3µM*	1.1µM*	12%	u	10µM*
CCCCn1cnc2sc(-c3ccccc3)cc2c1=O	-1%	5.4µM*	1.6µM*	u	1.4µM*	24%
O=C(Nc1ccccn1)c1ccc2c(c1)OCO2	11µM*	12µM*	1.3µM*	u	3.2µM*	11µM*
SMILES	KinaseGlo FLuc	FLuc counter	Rab9 prom act	ELG1 genotox	NPC1 prom act	SMN2 splice enh
CC(C)c1ccc(Nc2nnc(SCC(=O)Nc3ncc(S(=O)(=O)c4ccc([N+](=O)[O-])cc4)s3)s2)cc1	2%	0.85µM*	1.4µM*	u	2.8µM*	22µM*
CCCCn1nc(NC(=O)c2cccs2)c2cc3ccccc3nc21	-1%	24µM*	18%	-8%	-2%	x
Cc1cc(C)n2nc(-c3ccsc3-n3c(C)ccc3C)cc2n1	7%	-2%	5%	5%	-1%	6%
Cc1ccc(-c2cnn3c(N4CCOCC4)cc(C)nc23)cc1	x	0.48µM*	-14%	u	-11%	x
CCc1ccccc1NC(=O)CN1CCCN(Cc2cc(C)ccc2C)S1(=O)=O	x	-3%	x	x	x	x
CCOC(=O)Cn1c(=O)oc2cc(S(=O)(=O)Nc3cc(OC)cc(OC)c3)ccc21	x	-8%	x	x	x	0%
